Experimental data taken from PubChem BioAssay AID652057 (Broad Institute, 2013).
The campaign covered roughly 1,400 compounds. About 1,000 (71%) were called active. No rule for the calls is given here. So high a share suggests a set chosen from earlier hits. The list is a sample of the results. Results with a measured potency or affinity are listed apart.

Test: inhibitors of HIV Env-driven cell fusion, dose response, cherry-pick (AID 652057)
Settings: HeLa-JRFL Env/CEM21 cell fusion, luciferase; series mostly up to 35 µM

Activity change, negative = inhibition, inactive:
COc1ccc(/C=C/c2nc(S(=O)(=O)c3ccccc3)c(NCCCN(C)C)o2)cc1OC, CC(C)(C)c1ccc(-n2ncc3c2CCCC3NC(=O)CN2CCCC2=O)cc1 (stereo unspecified), C[C@H]1CN([C@@H](C)CO)C(=O)c2cc(NS(=O)(=O)c3ccc(F)cc3)ccc2O[C@H]1CN(C)S(=O)(=O)c1ccc(F)cc1, Cc1noc(C)c1S(=O)(=O)N(C)C[C@H]1Oc2ccc(NC(=O)Nc3ccccc3)cc2CC(=O)N([C@H](C)CO)C[C@H]1C, Cc1ccc(OCCN2CCN(c3ncnc4sc(C)c(C)c34)CC2)cc1, Cc1onc(-c2ccccc2)c1C(=O)OCCOc1cccc(Cl)c1, COC(=O)C1CCN(C(=O)COC(=O)c2cc(S(=O)(=O)N3CCOCC3)ccc2C)CC1, Nc1ccc(S(=O)(=O)c2ccc(N3CCOCC3)c(N)c2)cc1, CN(C)CC(=O)Nc1ccc2c(c1)[C@H]1C[C@H](CC(=O)NCc3cccc(F)c3)O[C@@H](CO)[C@H]1O2, O=C(C[C@@H]1CC[C@@H](NC(=O)c2ccncc2)[C@H](CO)O1)NCCc1ccncc1, O=C(O)C[C@@H]1CC[C@@H](NC(=O)c2ccncc2)[C@H](CO)O1, Cc1ccccc1S(=O)(=O)NC(=O)C1(C)CCN1C(=O)CCc1ccc(Cl)cc1Cl (stereo unspecified), O=C(c1cccc(S(=O)(=O)N2CCN(c3ccccc3)CC2)c1)N1CCCC(C(F)(F)F)C1 (stereo unspecified), Cn1cc(S(=O)(=O)N2CCOCC2)cc1C(=O)Nc1cccc(Cl)c1, O=C(Nc1cccc(F)c1)N[C@H]1CC[C@@H](CCNS(=O)(=O)c2cccc(Cl)c2)O[C@H]1CO, O=C(Nc1cccc(F)c1)N[C@@H]1CC[C@H](CCNS(=O)(=O)c2cccc(Cl)c2)O[C@H]1CO, COc1cccc(S(=O)(=O)N2CC3(CN(C(=O)Nc4cccc(F)c4)[C@H](CO)c4[nH]c5cc(OC)ccc5c43)C2)c1, CC(C)OCCCn1c(=S)[nH]c2ccc(N3CCOCC3)cc2c1=O, CN(C)CC(=O)Nc1ccc2c(c1)[C@H]1C[C@@H](CC(=O)NCCc3ccccc3)O[C@H](CO)[C@H]1O2, Cn1cccc1C(=O)OCC(=O)NCCc1ccc(S(N)(=O)=O)cc1, O=C(Nc1nc(-c2ccc3c(c2)OCO3)cs1)c1ccncc1, CC1Cc2cc(-c3csc(NC(=O)Cc4cccs4)n3)ccc2N1S(C)(=O)=O (stereo unspecified), CS(=O)(=O)N1CCN(c2ccccc2NC(=O)C(c2ccccc2)c2ccccc2)CC1, CCCNC(=O)C[C@H]1C[C@H]2c3cc(NC(=O)CN(C)C)ccc3O[C@H]2[C@H](CO)O1, Clc1ccc(OCCN2CCN(c3ncnc4sccc34)CC2)cc1, c1csc(-c2csc3ncnc(NCCCN4CCOCC4)c23)c1, Cc1cccc(C)c1NC(=O)N1CCN(c2nc3ccccc3s2)CC1, C[C@@H]1CN([C@H](C)CO)C(=O)c2cc(NC(=O)Nc3ccccc3)ccc2O[C@@H]1CN(C)S(=O)(=O)c1ccccc1, Cc1nnc(SC(=O)N2c3ccccc3Sc3ccccc32)s1, Cc1ccc(S(=O)(=O)N(C)C[C@@H]2Oc3cc(C#CC4CCCC4)ccc3S(=O)(=O)N([C@H](C)CO)C[C@H]2C)cc1, O=C(C[C@@H]1C[C@H]2c3cc(NC(=O)NC4CCCCC4)ccc3O[C@H]2[C@@H](CO)O1)NCc1ccncc1, O=C(C[C@H]1C[C@H]2c3cc(NC(=O)Cc4ccncc4)ccc3O[C@H]2[C@@H](CO)O1)NCc1ccncc1, O=C(NNC(=O)C(c1ccccc1)c1ccccc1)c1ccccn1, CN(Cc1cccs1)c1ncnc2sccc12, O=C(COC(=O)c1ncc(Cl)c(Cl)c1Cl)NCc1cccs1, COc1ccc(-c2cn3c(C)c(C(=O)Nc4cccc(NC(C)=O)c4)sc3n2)cc1, O=C1COc2ccc(-c3csc(=Nc4ccc(OC(F)F)cc4)n3CC3CCCO3)cc2N1 (stereo unspecified), CCc1ccc(-c2nc(CN3CCC(C(=O)NCCc4ccc(OC)c(OC)c4)CC3)c(C)o2)cc1, CC(NNC(=S)N1CCCCCC1)c1ccc2ccccc2n1 (stereo unspecified), CCN1C(=O)[C@H]2[C@@H](c3ccc(C(F)(F)F)cc3)N[C@]3(CCCN(Cc4ccccc4)C3=O)[C@H]2C1=O, O=C(Cn1ncc2c(=O)oc3ccccc3c21)N1CCC(N2CCCCC2)CC1, COc1ccc(CCNC(=O)C2CCCN(Cc3nc(-c4cccc(Cl)c4)oc3C)C2)cc1OC (stereo unspecified), C[C@@H]1CN([C@H](C)CO)C(=O)c2cccc(NC(=O)c3ccncc3)c2O[C@@H]1CN(C)Cc1ccc(C(=O)O)cc1, C[C@@H]1CN([C@H](C)CO)C(=O)c2cccc(NC(=O)c3cnccn3)c2O[C@H]1CN(C)Cc1ccccc1, CCCNC(=O)C[C@@H]1C[C@H]2c3cc(NC(=O)Cc4ccncc4)ccc3O[C@H]2[C@H](CO)O1, COC(=O)c1ccc(C(=O)NC2CCCc3c2cnn3-c2ccc(C)c(C)c2)cc1 (stereo unspecified), COc1ccccc1N1CCN(Cc2ccc(O)c3ncccc23)CC1, CC1CCCN(C(=O)c2ccc(S(=O)(=O)N3CCC(c4nc5ccccc5s4)CC3)cc2)C1 (stereo unspecified), O=C(Nc1ccc(S(=O)(=O)N2CCN(Cc3ccccc3)CC2)cc1)c1cnccn1, COc1ccc(S(=O)(=O)N[C@@H]2C=C[C@H](CC(=O)N3CCC(Cc4ccccc4)CC3)O[C@@H]2CO)cc1, COc1cccc(S(=O)(=O)N[C@@H]2CC[C@H](CCN)O[C@H]2CO)c1, O=C(Cc1ccccc1)N[C@@H]1C=C[C@H](CC(=O)N2CCCCC2)O[C@@H]1CO, COc1cccc(S(=O)(=O)N[C@H]2CC[C@@H](CCN)O[C@@H]2CO)c1, CCCCCn1c(=O)[nH]c2cc(C(=O)N3CCN(Cc4ccc5c(c4)OCO5)CC3)ccc2c1=O, CCc1cnc(N2[C@H](C#N)[C@H](c3ccc(C#Cc4ccccc4F)cc3)[C@H]2CO)s1, Cc1ccc(C(=O)NCc2ccccn2)cc1S(=O)(=O)N1CCCCC1, CN(C(=O)c1cccc(NC(=O)Cc2cccc(NC(=O)C3CCCN(C(=O)C4CCC4)C3)c2)c1)C1CCC1 (stereo unspecified), CCCn1c(=S)[nH]c2cc(C(=O)N3CCCC(C(=O)OCC)C3)ccc2c1=O (stereo unspecified), COc1ccc(S(=O)(=O)NC[C@@H]2CC[C@H]3[C@H](CN3Cc3cc(F)ccc3F)O2)cc1, COCC(C)n1c(-c2ccc3c(c2)NC(=O)CO3)csc1=Nc1ccc(OC(F)F)cc1 (stereo unspecified), C[C@@H]1CN([C@H](C)CO)C(=O)c2cccc(NS(=O)(=O)c3cn(C)cn3)c2O[C@H]1CN(C)C(=O)Nc1ccc(F)cc1, O=C(N/N=C/c1ccc(-n2ccnc2)cc1)c1cccs1, Cc1ccc(NC(=O)c2ccc(CN3CCc4ccccc4C3)cc2)cc1, O=C(Nc1ccc(S(=O)(=O)N2CCCC2)cc1)c1ccc(CN2CCOCC2)cc1, C=C(C)CN(CC)c1nc(N)c2c(N)nc3c(c2c1C#N)CC(=O)N3C12CC3CC(CC(C3)C1)C2, CCc1nc(N2CCCCC2C)c2oc3ccccc3c2n1 (stereo unspecified), CCOc1ccc2c(c1)-c1c(ssc1=S)C(C)(C)N2C(=O)c1ccco1, O=C(COC(=O)c1cccc(S(=O)(=O)N2CCOCC2)c1)NCc1ccccc1, Cc1ccccc1OCCCCn1cnc2ccccc21, CC(C)OCCCNc1ncnc2c1[nH]c1ccccc12, COCC(=O)Nc1ccc2c(c1)C(=O)N(C)C[C@@H](OC)[C@H](C)CN(C(C)=O)[C@H](C)CO2, CCN(CC)CCN(C(=O)c1cc(Cl)sc1Cl)c1nc2cc3c(cc2s1)OCO3, COc1cccc(CNC(=O)C[C@@H]2C=C[C@H](NC(=O)C3CCC3)[C@H](CO)O2)c1, COc1ccccc1CNC(=O)C[C@H]1C[C@@H]2c3cc(NC(=O)c4cccnc4)ccc3O[C@@H]2[C@@H](CO)O1, O=C(Nc1cccc(F)c1)N[C@@H]1CC[C@H](CCNS(=O)(=O)c2cccc(Cl)c2)O[C@@H]1CO, O=C(C[C@H]1C[C@@H]2c3cc(NC(=O)C4CCOCC4)ccc3O[C@@H]2[C@@H](CO)O1)NCc1ccccc1F, O=C(C[C@@H]1C=C[C@@H](NC(=O)Nc2ccc3c(c2)OCO3)[C@H](CO)O1)NCc1ccc(F)cc1, CCS(=O)(=O)N[C@H]1CC[C@@H](CC(=O)NCc2ccc(Cl)cc2)O[C@@H]1CO, C[C@@H]1CN([C@H](C)CO)C(=O)c2cccc(NS(=O)(=O)c3ccc(Cl)cc3)c2O[C@H]1CN(C)CC1CCCCC1, COC(=O)c1ccc(NC(=O)c2ccc(CN3CCOCC3)cc2)cc1, OC1(c2ccc(OC(F)F)cc2)CSC(=Nc2cccnc2)N1C1CC1 (stereo unspecified), Cc1cc(Cl)c(S(=O)(=O)N2CCCC2)cc1OCC(=O)NC1CCCCC1, CN(C)S(=O)(=O)c1ccc(C(=O)Nc2nc(-c3cccs3)cs2)cc1, COCCCn1c(-c2ccc(S(=O)(=O)N3CCOCC3)cc2)csc1=Nc1ccccc1, CCCC(=O)Nc1ccc2c(c1)C(=O)N(C)C[C@@H](OC)[C@@H](C)CN(Cc1nccs1)[C@@H](C)CO2, COCC(=O)Nc1ccc2c(c1)C(=O)N(C)C[C@@H](OC)[C@@H](C)CN(C)[C@H](C)CO2
